# Measured values: PubChem BioAssay (EPA / NIEHS)
# Where “and” joins values, the source holds several entries; their conditions need not be identical. Equal entries are not always repeated. Inconclusive results are not listed. Some compounds were tested as several samples or in several runs, with calls that do not always agree. Calls of active or inactive are those of the source. How the source made its calls, unless noted: active means hit-call score of the fitted dose curve at least 0.9, where 1 is the maximum; inconclusive means response in the unintended direction; inactive means score below 0.9.
# Legend:
# [1] = ATG_XTT_Cytotoxicity: Cytotoxicity Assessment in the Attagene TRANS-FACTORIAL HepG2 Assay (AID 2283584);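 on AC50: cells exposed to compound for 24 h before reading; active means loss of viability signal versus DMSO baseline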
# Summary of the method: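 HepG2 human liver cells, transiently transfected with multiple GAL4-UAS reporter units, were dosed and read at 24 h by XTT as cell number. Loss of signal was fitted relative to DMSO negative control baseline.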
# [2] = read-out: UDP glucuronosyltransferase (UGT1A1), UGT1A1 (gene 54658); assay: LTEA_HepaRG_UGT1A1: Life Technologies and Expression Analysis (LTEA) Assay for UDP glucuronosyltransferase (UGT1A1) using HepaRG (AID 2283538; active means hit-call score of the fitted dose curve at least 0.9, where 1 is the maximum; inactive means score below 0.9); details: mRNA level, 48 h; actives raise or lower the signal
# Summary of the method: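 HepaRG cells, 0.5% DMSO vehicle, 48 h exposure in serum-free induction medium to 8-point half-log series topping at 100 uM, in duplicate. UGT1A1 mRNA by Fluidigm qRT-PCR, normalized to ACTB/GAPDH/POLR2A; bidirectional fit versus DMSO.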
# [3] = read-out: UDP glucuronosyltransferase (UGT1A6), UGT1A6 (gene 54578); assay: LTEA_HepaRG_UGT1A6: Life Technologies and Expression Analysis (LTEA) Assay for UDP glucuronosyltransferase (UGT1A6) using HepaRG (AID 2283539; active means hit-call score of the fitted dose curve at least 0.9, where 1 is the maximum; inactive means score below 0.9); details: mRNA level, 48 h; actives raise or lower the signal
# Protocol: LTEA_HepaRG is a cell based, multiplexed-readout assay that uses HepaRG, a human liver cell line, with measurements taken at 48 hours after chemical dosing on a 96-well plate.LTEA_HepaRG_UGT1A6 is one of 102 assay component(s) measured in the LTEA HepaRG cell culture assay. It is a marker of NR mediated metabolism.Data from the assay component LTEA_HepaRG_UGT1A6 was analyzed into 1 endpoint. This assay endpoint, LTEA_HepaRG_UGT1A6, was analyzed with bidirectional fitting relative to DMSO as the negative control and baseline of activity. Using a type of inducible reporter, measures of mRNA induction for gain or loss-of-signal activity can be used to understand regulation of transcription factor activity. To generalize the intended target to other relatable targets, this assay endpoint is annotated to the transferase intended target family, where the subfamily is glucuronosyltransferase.
# A total of 1060 chemcials from the ToxCast library were tested in eight-point concentration-response experiments. Cell culture and cytotoxicity assays were conducted at Thermo Fisher Scientific's Custom Services facility (Madison, WI). A single lot of human HepaRG cells (Thermo Fisher Scientific, Frederick, MD) was used for the cell culture experiments. 96-well format collagen type I coated plates of human HepaRG cells were prepared using established methods. Briefly, cryopreserved HepaRG cells were thawed, plated at a density of approximately 100,000 cells/well in HepaRG Thaw, Plate, and General Purpose media (HPRG770, Thermo Fisher Scientific), and incubated for 48 hours. 0.5% DMSO was selected as vehicle control to balance the requisite need of DMSO in HepaRG cultures to maintain differentiation (for example, baseline metabolism, proportions of hepatocytes vs. cholangiocytes), while enabling further hepatic receptor pathway activation (for example, PXR and CAR) in response to chemical exposure. 48 hours after plating, the culture medium was replaced with HepaRG Serum-Free Incudtion Media. Cells were exposed to each test chemical in duplicate and maintained in CO2 incubators for another 48 hours. Chemical plates were thawed to room temperature and 200x concentrations of treatment groups were prepared. 8-point conentration-reponse curves were made with the highest exposure at 100 uM, followed by half-log dilutions, all in 0.5% DMSO. Each test plate contained variouse controls, induction positive controls (1mM phenobarbital), cytotoxicity positive controls ([…] aflatoxin B1), vehicle controls (0.5% DMSO), and total lysis controls (0.5% DMSO). Cell morphology images were taken using an Essen IncuCyte FLR automated microscope, with six 96-well plates imaged in about 24 minutes. Images were captured and exported and JPEG files. Spent culture media was transfered to black-well plates for the LDH assay, and remaining media was sorted at -80 C for later use. Cells were treated with RLT buffer and frozen until shipped for gene expression analysis. Total RNA was isolated from the cell suspension in 75 uL of Buffer RLT (Qiagen, Germantown, MD 20874) by Quintiles/Expression Analysis (Durham, NC) using a custom isolation procedure. Total RNA from each plate well was transferred to a preamplification plate. Fluidigm's 96.96 Dynamic ArrayTM (Fluidigm, Amsterdam, the Netherlands) technology was used for gene expression analyses by quantitative reverse transcription polymerase chain reaction (qRT-PCR, performed by Quintiles/Expression Analysis, Durham, NC)89. Standard TaqManTM Assays (Applied Biosystems/ThermoFisher Scientific, Foster City, CA) were used to assess the expression of 93 genes selected based on their selectivity and sensitivity to important hepatic receptors known to be modulated by environmental chemicals; importance in human hepatocyte functionality; and hepatotoxicity. […]
# [4] = read-out: X-box binding protein 1 (XBP1), XBP1 (gene 7494); assay: LTEA_HepaRG_XBP1: Life Technologies and Expression Analysis (LTEA) Assay for X-box binding protein 1 (XBP1) using HepaRG (AID 2283540; active means hit-call score of the fitted dose curve at least 0.9, where 1 is the maximum; inactive means score below 0.9); details: mRNA level, 48 h; actives raise or lower the signal
# Summary of the method: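 Differentiated human HepaRG cells in serum-free induction medium were exposed in duplicate for 48 h to eight half-log concentrations up to 100 uM in 0.5% DMSO. XBP1 mRNA was quantified by qRT-PCR, normalised to ACTB, GAPDH and POLR2A, with bidirectional fitting against DMSO.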
# [5] = LTEA_HepaRG_LDH_cytotoxicity: Cytotoxicity Assessment in the Life Technologies and Expression Analysis (LTEA) Assay (AID 2283563);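 on AC50: LDH activity released into spent culture medium as a marker of cell death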
# Summary of the method: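 Differentiated human HepaRG cells, plated 48 h beforehand, were switched to serum-free induction medium and exposed for 48 h to eight half-log concentrations (top 100 uM) in 0.5% DMSO. LDH was measured in spent medium; activity was fitted relative to DMSO vehicle.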
# [6] = TOX21_p53_BLA_p2_viability: Viability Assessment in the Tox21 HCT-116 p53 Agonism Beta-lactamase Assay, Phase 2 (AID 2283591);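 further: compound exposure lasted 16 h at 37 °C; actives lower the ATP signal meaning cytotoxicity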
# Summary of the method: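 Cytotoxicity readout: CellTiter-Glo ATP luminescence, 30 min at room temperature, after the beta-lactamase read. Cells were HCT116 exposed 16 h at 37C to compounds pin-transferred at 217-fold dilution from DMSO stocks.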
# [7] = biological target: Cellular tumor antigen p53 (Homo sapiens) (UniProt P04637); assay: TOX21_p53_BLA_p2_ratio: Tox21 HCT-116 p53 Agonism Beta-lactamase Assay, Ratio, Phase 2 (AID 2283592)
# Cellular tumor antigen p53 (Homo sapiens), sequence (P04637 whole entry, looked up): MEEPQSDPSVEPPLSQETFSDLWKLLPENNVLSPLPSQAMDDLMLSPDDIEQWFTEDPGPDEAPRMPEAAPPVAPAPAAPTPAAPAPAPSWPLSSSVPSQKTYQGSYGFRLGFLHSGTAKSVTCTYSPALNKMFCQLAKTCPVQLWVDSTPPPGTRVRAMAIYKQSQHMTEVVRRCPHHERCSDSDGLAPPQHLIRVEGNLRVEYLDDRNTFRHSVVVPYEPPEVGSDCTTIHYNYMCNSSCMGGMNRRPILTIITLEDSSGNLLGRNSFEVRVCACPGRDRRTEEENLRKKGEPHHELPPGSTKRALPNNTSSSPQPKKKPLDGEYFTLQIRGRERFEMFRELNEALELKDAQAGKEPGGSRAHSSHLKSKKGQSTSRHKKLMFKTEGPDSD
# Summary of the method: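 HCT116 cells carrying a p53-responsive beta-lactamase reporter were plated, incubated 5 h at 37C, then dosed with compounds in DMSO (217-fold dilution) for 16 h. CCF4-AM substrate was added for 2 h at room temperature; the 460/530 nm emission ratio gave gain-of-signal activity relative to DMSO.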
# [8] = TOX21_p53_BLA_p3_viability: Viability Assessment in the Tox21 HCT-116 p53 Agonism Beta-lactamase Assay, Phase 3 (AID 2283593);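 further: cells exposed to compound for 16 h before reading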
# Summary of the method: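 Cellular ATP was quantified by CellTiter-Glo luminescence, read after 30 min at room temperature. Beforehand, HCT116 cells (4000/well) received compound 5 h post-seeding, 217-fold diluted from DMSO, then incubated 16 h at 37C.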
# [9] = biological target: Cellular tumor antigen p53 (Homo sapiens) (UniProt P04637); assay: TOX21_p53_BLA_p3_ratio: Tox21 HCT-116 p53 Agonism Beta-lactamase Assay, Ratio, Phase 3 (AID 2283596)
# Summary of the method: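 HCT116 p53-bla cells (4000/well) given compound in DMSO (217-fold dilution) after 5 h, incubated 16 h at 37C. CCF4-AM substrate 2 h at room temperature; 460/530 nm emission ratio, gain fitted against DMSO.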
# [10] = TOX21_p53_BLA_p4_viability: Viability Assessment in the Tox21 HCT-116 p53 Agonism Beta-lactamase Assay, Phase 4 (AID 2283597);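 further: hits lower the luminescence signal meaning cytotoxicity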
# Summary of the method: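 HCT116 p53-bla cells (4000/well) rested 5 h at 37C, then received compounds in DMSO (217-fold dilution) for 16 h at 37C, 5% CO2. CellTiter-Glo was added after the CCF4-AM read, and luminescence was read after 30 min at room temperature.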
compound,measurement,setting,value
CC1(C)[C@H](C=C(Cl)Cl)[C@H]1C(=O)OCc1cccc(Oc2ccccc2)c1,outcome,[1],inactive
CC(=O)c1ccc(C)cc1,outcome,[1],inactive
OCC=Cc1ccccc1,outcome,[1],inactive
CC(=O)CCC(=O)O,outcome,[1],inactive
O=C(c1ccc(OCCN2CCCCC2)cc1)c1c(-c2ccc(O)cc2)sc2cc(O)ccc12,AC50,[2],50 µM (active)
same,AC50,[3],50 µM (active)
same,AC50,[4],50 µM (active)
same,AC50,[5],77.4 µM (active)
same,AC50,[1],28.3 µM (active) and 28.6 µM (active) and 34.3 µM (active)
same,outcome,[1],inactive
same,AC50,[6],84.9 µM (active) and 71.8 µM (active) and 42.8 µM (active)
same,AC50,[7],68.6 µM (active) and 62.8 µM (active) and 36.4 µM (active)
same,AC50,[8],69.8 µM (active) and 74.5 µM (active) and 35.6 µM (active)
same,AC50,[9],74.5 µM (active) and 71.4 µM (active) and 26.1 µM (active)
same,AC50,[10],68.2 µM (active) and 68.5 µM (active) and 25.1 µM (active)
CC(C)(C)c1cc(CCC(=O)OCCSCCOC(=O)CCc2cc(C(C)(C)C)c(O)c(C(C)(C)C)c2)cc(C(C)(C)C)c1O,outcome,[1],inactive
C#C[C@]1(O)CC[C@H]2[C@@H]3CCc4cc(O)ccc4[C@H]3CC[C@@]21C,outcome,[2],inactive
same,outcome,[3],inactive
same,outcome,[4],inactive
same,outcome,[5],inactive
same,outcome,[1],inactive
same,outcome,[6],inactive
same,AC50,[9],15.2 µM (active) and 16.2 µM (active)
same,outcome,[10],inactive
CCC(CC)CO,outcome,[1],inactive
CCO[Si](CCC#N)(OCC)OCC,outcome,[1],inactive
CCCCCCCCSCc1cc(C)c(O)c(CSCCCCCCCC)c1,outcome,[1],inactive
